Our source for the outcome and AC50 values is PubChem BioAssay (EPA / NIEHS).

In assay [1] the target is Estrogen-related receptor gamma (Homo sapiens) (UniProt P62508). The assay is described as follows: ATG_ERRg_TRANS: Attagene TRANS-FACTORIAL HepG2 Assay for human Estrogen-Related Receptor gamma (ERRg) (AID 2282977; active means hit-call score of the fitted dose curve at least 0.9, where 1 is the maximum;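 further: hits increase reporter signal over DMSO so potencies reflect activators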). The note with it: HepG2 Attagene TRANS reporter, ERRg transactivation. The procedure, abridged:
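Transient HepG2 transfectants, 24 h compound exposure, GAL4-UAS reporter mRNA by RT-PCR/6-FAM labelling/capillary electrophoresis; positive direction vs DMSO.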

For assay [2], the target named is Bile acid receptor (Homo sapiens) (UniProt Q96RI1). The assay is described as follows: ATG_FXR_TRANS: Attagene TRANS-FACTORIAL HepG2 Assay for Farnesoid X Receptor (FXR) (AID 2282979; active means hit-call score of the fitted dose curve at least 0.9, where 1 is the maximum;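 further: hits raise reporter mRNA above DMSO so AC50 marks FXR activation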). The note with it: HepG2 Attagene TRANS FXR-GAL4 reporter transcription. In a few lines: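 HepG2 cells were transiently transfected with GAL4-UAS reporters driven by chimeric NR-Gal4 proteins and dosed for 24 h. Reporter mRNA was quantified by RT-PCR, fluorescent labelling, HpaI digestion and capillary electrophoresis, with gain of signal scored versus DMSO.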

Assay [3] has as its target Oxysterols receptor LXR-alpha (Homo sapiens) (UniProt Q13133). Description: ATG_LXRa_TRANS: Attagene TRANS-FACTORIAL HepG2 Assay for human Liver X Receptor alpha (LXRa) (AID 2282980; active means hit-call score of the fitted dose curve at least 0.9, where 1 is the maximum). The note with it: HepG2 Attagene TRANS reporter, LXRa transactivation. In a few lines:
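HepG2 cells transiently transfected with GAL4-UAS reporter units for chimeric NR-Gal4 proteins, exposed to chemicals for 24 h. Reporter mRNA quantified by RT-PCR and capillary electrophoresis; gain of signal fitted relative to DMSO.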

The target of assay [4] is Oxysterols receptor LXR-beta (Homo sapiens) (UniProt P55055). The assay is described as follows: ATG_LXRb_TRANS: Attagene TRANS-FACTORIAL HepG2 Assay for human Liver X Receptor beta (LXRb) (AID 2282981; active means hit-call score of the fitted dose curve at least 0.9, where 1 is the maximum). As to conditions: HepG2 Attagene TRANS GAL4-LXRb reporter, mRNA. In a few lines: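 HepG2 cells transiently transfected with multiple reporter transcription units carrying chimeric NR-Gal4 proteins acting on GAL4-UAS reporters; compound exposure 24 h. Reporter mRNA quantified by RT-PCR, 6-FAM labelling, HpaI digestion and capillary electrophoresis; gain of signal versus DMSO.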

Assay [5] concerns the target Hepatocyte nuclear factor 4-alpha (Homo sapiens) (UniProt P41235). Description: ATG_HNF4a_TRANS: Attagene TRANS-FACTORIAL HepG2 Assay for human Hepatocyte Nuclear Factor 4 alpha (HNF4a) (AID 2282982; active means hit-call score of the fitted dose curve at least 0.9, where 1 is the maximum). The note with it: HepG2 HNF4a transactivation reporter, mRNA readout. The procedure, abridged:
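HepG2 cells transiently transfected with multiplexed GAL4-UAS reporter units responsive to chimeric NR-GAL4 proteins; compound exposure 24 h. Reporter mRNA quantified by RT-PCR, 6-FAM labelling, HpaI digestion and capillary electrophoresis; gain of signal versus DMSO baseline.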

The nature of assay [6]: ATG_M_32_TRANS: Attagene TRANS-FACTORIAL HepG2 Assay for M32 Transcription Factor (Internal Marker) (AID 2282984; active means hit-call score of the fitted dose curve at least 0.9, where 1 is the maximum;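 further: transcript level of a background control reporter unit measured by RT-PCR and capillary electrophoresis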). As to conditions: HepG2 Attagene TRANS M32 internal marker reporter. The procedure, abridged:
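HepG2 cells transiently transfected with multiple GAL4-UAS reporter transcription units, dosed for 24 hours; reporter mRNA quantified by RT-PCR, 6-FAM primer extension, HpaI digestion and capillary electrophoresis. Gain-of-signal fitted versus DMSO baseline; internal background-control marker.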

Assay [7] addresses Nuclear receptor subfamily 4 group A member 2 (Homo sapiens) (UniProt P43354). The assay is described as follows: ATG_NURR1_TRANS: Attagene TRANS-FACTORIAL HepG2 Assay for human Nuclear Receptor Related Protein 1 (NURR1) (AID 2282985; active means hit-call score of the fitted dose curve at least 0.9, where 1 is the maximum). The note with it: HepG2 Attagene TRANS reporter, mRNA readout. In a few lines:
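HepG2 cells transiently transfected with GAL4-UAS reporter units and chimeric NR-Gal4 constructs; chemical exposure 24 h. Reporter mRNA quantified by RT-PCR, fluorescent labelling and capillary electrophoresis; gain of signal fitted relative to DMSO baseline.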

Assay [8] concerns the target Transcriptional activator Myb (Homo sapiens) (UniProt P10242). Description: ATG_Myb_CIS: Attagene CIS-FACTORIAL HepG2 Assay for human Myeloblastosis (Myb) Proto-Oncogene Transcription Factor (AID 2282986). As to conditions: HepG2 Attagene CIS-FACTORIAL Myb reporter transcription; actives raise or lower the signal. The procedure, abridged: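 Multiplexed cis-reporter system in HepG2: transient transfection, 24 h treatment, mRNA readout by RT-PCR and capillary electrophoresis. Both increases and decreases are scored versus DMSO negative control.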

For assay [9], the target named is Nuclear respiratory factor 1 (Homo sapiens) (UniProt Q16656). Description: ATG_NRF1_CIS: Attagene CIS-FACTORIAL HepG2 Assay for human Nuclear Respiratory Factor 1 (NRF1) Orphan Gene (AID 2282987). The note with it: HepG2 NRF1 cis-element reporter, Attagene multiplex; actives raise or lower the signal. In a few lines:
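Endogenous factor activity was captured via cis-element-driven reporter transcripts in HepG2 cells. Following 24 h chemical treatment, transcripts were quantified by RT-PCR and capillary electrophoresis.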

Assay [10] in a line: ATG_NFI_CIS: Attagene CIS-FACTORIAL HepG2 Assay for human Nuclear Factor I (NFI) (AID 2282989). The note with it: HepG2 cis-regulatory reporter, NFI response element transcription; actives raise or lower the signal. The procedure, abridged: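 After transient transfection of HepG2 with cis-promoter reporter constructs and 24 h dosing, RNA is reverse-transcribed, amplified, 6-FAM end-labelled and HpaI-digested before capillary analysis. Bidirectional curve fitting against DMSO.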

For assay [11], the target named is Myc proto-oncogene protein (Homo sapiens) (UniProt P01106). The assay is described as follows: ATG_Myc_CIS: Attagene CIS-FACTORIAL HepG2 Assay for human Myelocytomatosis (Myc) Proto-Oncogene Transcription Factor (AID 2282990). As to conditions: HepG2, Attagene cis-reporter transcription factor activity; actives raise or lower the signal. In a few lines: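 HepG2 cells transiently transfected with multiple cis-promoter-driven reporter transcription units, so endogenous TF activity is read. After 24 h compound exposure, reporter mRNA was quantified by RT-PCR, 6-FAM labelling, HpaI digestion and capillary electrophoresis; bidirectional fit versus DMSO.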

Assay [12] can be described thus: ATG_NF_kB_CIS: Attagene CIS-FACTORIAL HepG2 Assay for human Nuclear Factor Kappa B (NF-kB) (AID 2282991). The note with it: HepG2 Attagene cis-factorial NF-kB reporter mRNA; actives raise or lower the signal. In a few lines: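 After 24 h compound incubation, transfected HepG2 cells yield total RNA; reporter cDNA is PCR-amplified, end-labelled with 6-FAM, HpaI-digested and analysed on a genetic analyser. Endogenous factor activity, DMSO-referenced bidirectional fit.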

The nature of assay [13]: ATG_NRF2_ARE_CIS: Attagene CIS-FACTORIAL HepG2 Assay for human Nuclear Factor Erythroid 2 Related Factor 2 (NFR2) response to Antioxidant Response Elements (ARE) (AID 2282992). The note with it: HepG2 Attagene ARE/NRF2 reporter, transcription factor activity; actives raise or lower the signal. In a few lines:
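Cis-factorial assay: transfected HepG2 reporter library, 24 h dosing, mRNA readout via RT-PCR/CE; DMSO-referenced bidirectional analysis.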

Assay [14] has as its target Cellular tumor antigen p53 (Homo sapiens) (UniProt P04637). The assay is described as follows: ATG_p53_CIS: Attagene CIS-FACTORIAL HepG2 Assay for human p53 Transcription Factor (AID 2282994). The note with it: HepG2 p53 cis-element reporter, Attagene mRNA; actives raise or lower the signal. The procedure, abridged:
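Using HepG2 hepatoma cells carrying cis-acting multiplexed reporters, mRNA induction is detected after a 24 h exposure. Gain- and loss-of-signal responses are fitted relative to DMSO-treated cells.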

Assay [15] in a line: BSK_3C_TissueFactor: BioMAP Diversity Plus: 3C Assay for Tissue Factor Biomarker Activity (AID 2282997). The note with it: BioMAP 3C HUVEC, tissue factor biomarker readout; actives raise or lower the signal. The procedure, abridged: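 HUVEC were treated 24 h, then surface tissue factor measured by ELISA and fitted bidirectionally against DMSO. Parallel SRB total-protein staining assessed overt cytotoxicity at the same time point.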

Assay [16] can be described thus: BSK_3C_uPAR: BioMAP Diversity Plus: 3C Assay for Urokinase-type plasminogen activator receptor (uPAR) Biomarker Activity (AID 2282998). As to conditions: BioMAP 3C HUVEC, uPAR biomarker ELISA; actives raise or lower the signal. The procedure, abridged: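 Endothelial primary cells of human umbilical vein origin received test chemical; 24 h later uPAR was assayed by ELISA. Fitting was bidirectional, DMSO as negative control.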

Assay [17] is described as follows: ATG_M_06_TRANS: Attagene TRANS-FACTORIAL HepG2 Assay for M06 Transcription Factor (Internal Marker) (AID 2282983; active means hit-call score of the fitted dose curve at least 0.9, where 1 is the maximum;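 further: reporter transcript level by RT-PCR then capillary electrophoresis fluorescence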). As to conditions: HepG2 Attagene TRANS M06 internal marker reporter. The procedure, abridged:
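HepG2 cells transiently transfected with GAL4-UAS multiple reporter units, dosed 24 h. Reporter RNA reverse-transcribed, PCR-amplified, 6-FAM-labeled, HpaI-digested and quantified by capillary electrophoresis; this internal-marker signal fitted upward relative to DMSO.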

Assay [18] can be described thus: ATG_Oct_MLP_CIS: Attagene CIS-FACTORIAL HepG2 Assay for human Octamer-Binding Transcription Factor (Oct) (AID 2282993). The note with it: HepG2 Attagene cis-factorial Oct reporter, mRNA; actives raise or lower the signal. In a few lines:
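Cells of the HepG2 line express promoter-controlled reporter sequences whose mRNA levels, after 24 h treatment, are measured by RT-PCR and capillary electrophoresis. Increases and decreases are scored relative to DMSO.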

A short description of assay [19]: BSK_3C_VCAM1: BioMAP Diversity Plus: 3C Assay for Vascular cell adhesion molecule 1 (VCAM1) Biomarker Activity (AID 2282999). As to conditions: BioMAP 3C HUVEC, VCAM1 ELISA, cytokine-stimulated; actives raise or lower the signal. In a few lines:
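Human umbilical vein endothelial cells were dosed with compound for 24 h, after which cell-surface VCAM-1 was quantified by ELISA. Bidirectional curve fitting used DMSO as negative control and activity baseline.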

In assay [20] the target is Glucocorticoid receptor (Homo sapiens) (UniProt P04150). The assay is described as follows: ATG_GR_TRANS: Attagene TRANS-FACTORIAL HepG2 Assay for human Glucocorticoid Receptor (GR) (AID 2282978; active means hit-call score of the fitted dose curve at least 0.9, where 1 is the maximum;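 further: activators score as hits since higher reporter transcript over DMSO is fitted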). As to conditions: HepG2 Attagene TRANS GR reporter, mRNA transcription. In a few lines: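 HepG2 transient transfection, multiple reporter units, GAL4-UAS under NR-GAL4 chimera control. 24 h treatment. Reporter mRNA by RT-PCR/CE fluorescence, DMSO as negative control.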

Each structure is given as a SMILES string. “And” between values parts separate entries of the source, which are not always exact repeats. Equal values may be shown once. Inconclusive results are not listed. The source made the active and inactive calls. How the source made its calls, unless noted: active means hit-call score of the fitted dose curve at least 0.9, where 1 is the maximum; inactive means score below 0.9.

Chain of Oxysterols receptor LXR-beta (Homo sapiens) (P55055 whole entry, looked up, the tested form may be a part): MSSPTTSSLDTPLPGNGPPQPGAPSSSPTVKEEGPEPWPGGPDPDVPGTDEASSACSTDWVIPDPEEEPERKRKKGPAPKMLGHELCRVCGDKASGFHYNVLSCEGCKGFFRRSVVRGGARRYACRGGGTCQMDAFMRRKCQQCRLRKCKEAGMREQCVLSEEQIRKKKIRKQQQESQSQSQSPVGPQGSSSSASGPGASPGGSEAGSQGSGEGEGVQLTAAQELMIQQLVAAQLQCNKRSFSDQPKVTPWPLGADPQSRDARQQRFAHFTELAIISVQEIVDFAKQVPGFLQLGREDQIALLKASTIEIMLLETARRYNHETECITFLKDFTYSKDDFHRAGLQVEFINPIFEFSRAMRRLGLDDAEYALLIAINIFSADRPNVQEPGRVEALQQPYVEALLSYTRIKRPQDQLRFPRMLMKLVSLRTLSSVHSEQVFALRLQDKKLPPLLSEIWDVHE
Chain of Cellular tumor antigen p53 (Homo sapiens) (P04637 whole entry, looked up): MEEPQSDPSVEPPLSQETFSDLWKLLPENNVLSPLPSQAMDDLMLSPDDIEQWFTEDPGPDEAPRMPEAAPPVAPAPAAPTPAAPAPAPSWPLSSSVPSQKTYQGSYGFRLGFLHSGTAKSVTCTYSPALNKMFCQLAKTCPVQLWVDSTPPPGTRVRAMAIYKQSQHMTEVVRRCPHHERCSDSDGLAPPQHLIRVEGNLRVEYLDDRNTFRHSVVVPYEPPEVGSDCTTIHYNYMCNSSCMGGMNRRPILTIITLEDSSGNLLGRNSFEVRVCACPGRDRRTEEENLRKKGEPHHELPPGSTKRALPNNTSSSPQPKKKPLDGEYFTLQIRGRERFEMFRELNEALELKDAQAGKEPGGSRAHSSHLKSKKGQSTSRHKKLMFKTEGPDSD
Chain of Hepatocyte nuclear factor 4-alpha (Homo sapiens) (P41235 whole entry, looked up, the tested form may be a part): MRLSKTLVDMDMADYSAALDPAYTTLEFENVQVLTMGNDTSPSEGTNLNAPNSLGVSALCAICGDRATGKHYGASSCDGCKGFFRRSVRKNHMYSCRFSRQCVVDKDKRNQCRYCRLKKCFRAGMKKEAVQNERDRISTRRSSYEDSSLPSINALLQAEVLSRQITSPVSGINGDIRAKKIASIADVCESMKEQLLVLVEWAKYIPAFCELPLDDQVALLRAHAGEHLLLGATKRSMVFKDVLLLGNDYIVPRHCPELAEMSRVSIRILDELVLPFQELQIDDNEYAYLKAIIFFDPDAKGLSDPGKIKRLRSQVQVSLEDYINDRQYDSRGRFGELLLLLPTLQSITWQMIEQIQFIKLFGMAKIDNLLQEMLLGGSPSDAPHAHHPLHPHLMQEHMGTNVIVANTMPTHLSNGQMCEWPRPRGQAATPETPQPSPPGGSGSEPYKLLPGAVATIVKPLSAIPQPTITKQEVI
Chain of Bile acid receptor (Homo sapiens) (Q96RI1 whole entry, looked up, the tested form may be a part): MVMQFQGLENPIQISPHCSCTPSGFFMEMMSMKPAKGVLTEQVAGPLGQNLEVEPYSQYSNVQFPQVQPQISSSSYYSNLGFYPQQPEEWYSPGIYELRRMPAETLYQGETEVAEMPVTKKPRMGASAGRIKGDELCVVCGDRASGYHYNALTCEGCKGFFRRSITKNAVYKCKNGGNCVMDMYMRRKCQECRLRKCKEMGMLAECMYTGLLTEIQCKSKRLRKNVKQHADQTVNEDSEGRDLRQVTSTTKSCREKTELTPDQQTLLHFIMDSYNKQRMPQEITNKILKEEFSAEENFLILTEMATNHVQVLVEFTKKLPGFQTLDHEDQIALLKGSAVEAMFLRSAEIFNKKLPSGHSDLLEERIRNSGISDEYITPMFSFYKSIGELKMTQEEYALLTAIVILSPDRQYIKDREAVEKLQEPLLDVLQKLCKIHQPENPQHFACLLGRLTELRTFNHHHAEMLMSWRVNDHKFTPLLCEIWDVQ
Chain of Myc proto-oncogene protein (Homo sapiens) (P01106 whole entry, looked up): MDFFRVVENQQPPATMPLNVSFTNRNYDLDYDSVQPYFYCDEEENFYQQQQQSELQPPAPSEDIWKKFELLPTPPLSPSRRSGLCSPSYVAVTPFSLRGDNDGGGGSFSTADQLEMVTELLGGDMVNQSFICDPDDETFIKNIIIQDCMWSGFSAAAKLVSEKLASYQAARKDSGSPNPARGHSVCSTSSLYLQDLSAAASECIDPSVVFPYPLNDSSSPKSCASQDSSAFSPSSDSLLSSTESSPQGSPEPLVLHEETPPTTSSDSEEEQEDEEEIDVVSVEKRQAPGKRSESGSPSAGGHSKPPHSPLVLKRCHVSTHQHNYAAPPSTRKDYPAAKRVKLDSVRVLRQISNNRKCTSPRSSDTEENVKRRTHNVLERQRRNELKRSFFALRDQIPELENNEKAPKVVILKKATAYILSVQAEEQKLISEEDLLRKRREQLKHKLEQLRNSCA
Chain of Nuclear receptor subfamily 4 group A member 2 (Homo sapiens) (P43354 whole entry, looked up, the tested form may be a part): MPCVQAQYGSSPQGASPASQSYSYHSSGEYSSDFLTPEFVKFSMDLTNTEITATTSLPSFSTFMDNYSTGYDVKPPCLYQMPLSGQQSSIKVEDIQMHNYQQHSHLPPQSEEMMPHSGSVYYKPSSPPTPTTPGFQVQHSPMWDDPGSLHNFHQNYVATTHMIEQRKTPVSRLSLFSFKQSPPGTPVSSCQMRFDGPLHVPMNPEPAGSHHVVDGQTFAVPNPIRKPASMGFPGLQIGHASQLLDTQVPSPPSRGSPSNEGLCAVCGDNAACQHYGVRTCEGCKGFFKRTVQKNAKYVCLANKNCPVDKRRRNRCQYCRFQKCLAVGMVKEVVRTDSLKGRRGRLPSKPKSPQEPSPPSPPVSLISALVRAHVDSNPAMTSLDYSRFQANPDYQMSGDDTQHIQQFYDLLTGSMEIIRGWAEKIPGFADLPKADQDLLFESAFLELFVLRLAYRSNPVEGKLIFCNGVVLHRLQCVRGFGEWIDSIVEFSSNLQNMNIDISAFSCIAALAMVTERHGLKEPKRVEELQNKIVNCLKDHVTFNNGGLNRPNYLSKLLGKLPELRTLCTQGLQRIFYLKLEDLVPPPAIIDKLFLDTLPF
Chain of Transcriptional activator Myb (Homo sapiens) (P10242 whole entry, looked up): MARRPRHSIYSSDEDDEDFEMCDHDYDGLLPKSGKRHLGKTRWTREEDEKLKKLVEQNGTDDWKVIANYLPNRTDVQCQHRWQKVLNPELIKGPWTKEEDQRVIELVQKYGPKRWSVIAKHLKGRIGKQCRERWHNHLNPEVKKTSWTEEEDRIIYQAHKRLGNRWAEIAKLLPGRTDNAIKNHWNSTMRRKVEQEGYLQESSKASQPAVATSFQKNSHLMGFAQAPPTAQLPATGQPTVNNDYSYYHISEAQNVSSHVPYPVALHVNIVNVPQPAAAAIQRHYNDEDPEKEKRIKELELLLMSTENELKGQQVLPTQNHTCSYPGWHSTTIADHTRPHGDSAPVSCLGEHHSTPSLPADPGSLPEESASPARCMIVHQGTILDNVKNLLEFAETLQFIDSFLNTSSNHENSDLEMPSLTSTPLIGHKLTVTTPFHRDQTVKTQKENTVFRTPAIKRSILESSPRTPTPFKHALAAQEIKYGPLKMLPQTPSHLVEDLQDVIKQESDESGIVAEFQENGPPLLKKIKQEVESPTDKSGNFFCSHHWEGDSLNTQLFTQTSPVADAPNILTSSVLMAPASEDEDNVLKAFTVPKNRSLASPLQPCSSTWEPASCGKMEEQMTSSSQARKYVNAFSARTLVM
Chain of Oxysterols receptor LXR-alpha (Homo sapiens) (Q13133 whole entry, looked up, the tested form may be a part): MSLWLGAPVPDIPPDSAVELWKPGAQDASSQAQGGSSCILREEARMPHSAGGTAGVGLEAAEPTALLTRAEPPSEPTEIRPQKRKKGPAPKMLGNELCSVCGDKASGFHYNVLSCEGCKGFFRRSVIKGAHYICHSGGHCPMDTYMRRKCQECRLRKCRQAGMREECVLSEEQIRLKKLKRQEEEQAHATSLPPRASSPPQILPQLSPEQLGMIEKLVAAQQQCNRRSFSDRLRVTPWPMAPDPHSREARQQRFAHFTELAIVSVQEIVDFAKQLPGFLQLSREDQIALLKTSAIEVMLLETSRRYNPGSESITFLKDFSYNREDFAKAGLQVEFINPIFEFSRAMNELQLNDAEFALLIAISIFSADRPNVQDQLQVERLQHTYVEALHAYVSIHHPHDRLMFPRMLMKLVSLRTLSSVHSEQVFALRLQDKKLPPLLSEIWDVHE
Chain of Estrogen-related receptor gamma (Homo sapiens) (P62508 whole entry, looked up, the tested form may be a part): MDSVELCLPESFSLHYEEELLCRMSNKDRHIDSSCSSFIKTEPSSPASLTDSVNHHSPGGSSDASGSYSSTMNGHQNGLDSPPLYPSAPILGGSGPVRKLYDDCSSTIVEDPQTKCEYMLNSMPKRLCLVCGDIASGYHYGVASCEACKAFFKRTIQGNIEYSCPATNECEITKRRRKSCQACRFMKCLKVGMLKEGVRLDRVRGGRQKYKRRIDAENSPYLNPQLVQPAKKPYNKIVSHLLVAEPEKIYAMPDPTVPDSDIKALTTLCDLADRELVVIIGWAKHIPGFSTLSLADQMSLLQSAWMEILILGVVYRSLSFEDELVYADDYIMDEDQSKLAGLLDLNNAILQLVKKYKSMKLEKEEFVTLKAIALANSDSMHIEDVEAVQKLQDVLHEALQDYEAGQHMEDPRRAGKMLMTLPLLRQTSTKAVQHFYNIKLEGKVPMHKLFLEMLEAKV
Chain of Nuclear respiratory factor 1 (Homo sapiens) (Q16656 whole entry, looked up): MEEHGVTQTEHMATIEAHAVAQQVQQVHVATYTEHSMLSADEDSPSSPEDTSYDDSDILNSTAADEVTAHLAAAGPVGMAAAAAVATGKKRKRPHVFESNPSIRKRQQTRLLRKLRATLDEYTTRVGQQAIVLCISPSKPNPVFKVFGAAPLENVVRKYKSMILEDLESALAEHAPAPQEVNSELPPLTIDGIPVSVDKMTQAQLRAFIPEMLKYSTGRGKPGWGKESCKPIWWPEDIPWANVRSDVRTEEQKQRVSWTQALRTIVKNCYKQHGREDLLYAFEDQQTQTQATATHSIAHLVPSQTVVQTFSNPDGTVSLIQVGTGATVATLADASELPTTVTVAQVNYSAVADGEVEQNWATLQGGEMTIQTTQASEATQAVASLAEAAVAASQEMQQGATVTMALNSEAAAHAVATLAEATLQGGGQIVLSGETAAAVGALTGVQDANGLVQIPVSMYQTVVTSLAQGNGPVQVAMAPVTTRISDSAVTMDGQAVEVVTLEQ

Consider `CNS(=O)(=O)C(F)(F)C(F)(F)C(F)(F)C(F)(F)C(F)(F)C(F)(F)C(F)(F)C(F)(F)F`, for which the compound was classed as inactive in assay [1], in [2], in assay [3], in assay [4], in [5] and in [6]. The result in assay [7], in [8], in [9], in [10], in assay [11] and in assay [12] was inactive. Besides, the result in [13], in assay [14], in [15] and in assay [16] was inactive.

In the case of `Oc1ccc2c(c1)CCC2`, the result in assay [1], in [2], in assay [4], in assay [5], in [17] and in [6] was inactive. Further, the call in assay [8], in assay [9], in [10], in [11], in [12] and in assay [13] was inactive. Also, the outcome in assay [18] and in [14] was inactive.

Consider `CCOC(=O)CCC(C)=O`, for which the result in [1], in assay [3], in assay [4], in assay [6], in [8] and in [9] was inactive. The result in [10], in assay [11], in [12], in [13] and in assay [14] was inactive.

As for `O=C(O)CCC(F)(F)C(F)(F)C(F)(F)F`, the result in [1], in [2], in assay [3], in assay [4], in assay [5] and in assay [17] was inactive. Further, the outcome in assay [6], in [7], in assay [8], in assay [9], in [10] and in assay [11] was inactive. Besides, the outcome in assay [12], in assay [13], in assay [18], in assay [15], in assay [16] and in assay [19] was inactive.

With `C=CC(=O)OCC(F)(F)C(F)(F)C(F)(F)COC(=O)C=C`, the compound was called inactive in assay [1], in [20], in [2], in [4], in [5] and in [17]. In addition, the compound was classed as inactive in assay [7], in assay [8], in [9], in assay [10] and in assay [11]. For the same compound, the AC50 in assay [12] is 15.9 µM (active); in assay [13], 12.7 µM (active); in assay [18], 10.9 µM (active); in assay [14] it was 78.8 µM (active); in assay [15] it was 23.3 µM (active) and 14.6 µM (active); in assay [16] it was 30 µM (active) and 48.5 µM (active).
